The values below come from PubChem BioAssay (NCI).

About 83,000 compounds went through this panel and 20% of them were active in at least one assay; those are over-represented in the sample as a whole.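 A percent growth of 40 corresponds to 60% growth inhibition; 0 means no net growth; -100 means all cells died. Active threshold: below 10.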 A number with no mark means an inactive call. Active and inactive are the calls of the source.

Some test systems named below: NCI-H23 lung; NCI-H226 lung; NCI-H322M lung; HOP-62 NSCLC; NCI-H460 lung; HOP-92 NSCLC; NCI-H522 lung; 786-0 renal; COLO 205 colon; DU-145 prostate; MALME-3M melanoma; MDA-MB-231 breast; RXF 393 renal; SF-268 CNS; SF-295 CNS; SF-539 CNS; UACC-257 melanoma; M14 melanoma; A549/ATCC NSCLC; K-562 leukemia.
Common to all, as to test: NCI-60 one-dose screen, 48 h (100 = growth as untreated, 0 = no growth, -100 = all killed)
Common to all, as to details: 10 µM unless noted

`CN(C)C(=O)c1cc2cnc(Nc3ccc(-c4csc5c(=O)cc(N6CCNCC6)oc45)cc3)nc2n1C1CCCC1`: the growth in the assay with NCI-H23 lung was 0.906% (active); with NCI-H226 lung it was 16.1%; in the assay on NCI-H322M lung it was 23%; with HOP-62 NSCLC it was 21.4%; in the assay on NCI-H460 lung, 7.5% (active); with HOP-92 NSCLC it was 31.3%. The growth in the assay with NCI-H522 lung was 46.5%; in the assay with 786-0 renal, 7.89% (active); with COLO 205 colon it was 11%; with DU-145 prostate, 29.9%; in the assay with MALME-3M melanoma, 60.2%; with MDA-MB-231 breast it was 9.91% (active). Besides, the growth is -78.6% (active) with RXF 393 renal; 19.2% in the assay with SF-268 CNS; 15.2% in the assay with SF-295 CNS; -33% (active) in the assay on SF-539 CNS; 64.4% with UACC-257 melanoma; 27.1% in the assay on M14 melanoma.
As for `O=C(/C=C/c1ccc(Cl)cc1)c1ccc(O)c(CN2CCN(c3cc4c(cc3F)c(=O)c(C(=O)O)cn4C3CC3)CC2)c1`, the growth in the assay with NCI-H23 lung is 51.7%; with NCI-H226 lung, 67.3%; in the assay on NCI-H322M lung it was 72.8%; in the assay with NCI-H460 lung, 70.7%; with HOP-92 NSCLC, 40.8%; in the assay with NCI-H522 lung, 45.2%. For the same compound, the growth with A549/ATCC NSCLC was 50%; with 786-0 renal, 55.1%; with COLO 205 colon it was 136%; in the assay on DU-145 prostate it was 63.5%; in the assay with K-562 leukemia, 50.7%; with MALME-3M melanoma, 59.8%. Also, the growth in the assay on MDA-MB-231 breast was 77.2%; with RXF 393 renal, 45.4%; in the assay with SF-268 CNS, 42%; with SF-295 CNS, 45%; in the assay with SF-539 CNS it was 53.5%; in the assay on UACC-257 melanoma, 90.2%. In the assay on M14 melanoma, the growth was 52.6%.
`Oc1cc(O)c2c(=S)cc(-c3ccc(Cl)cc3)oc2c1`: the growth in the assay with NCI-H23 lung is 4.05% (active); with NCI-H226 lung, 73.6%; with NCI-H322M lung, 60.4%; in the assay on NCI-H460 lung, 21%; in the assay on HOP-92 NSCLC, -21.9% (active); with NCI-H522 lung, -1.71% (active). Moreover, the growth in the assay on A549/ATCC NSCLC is 53.6%; in the assay on 786-0 renal, 74.6%; in the assay on COLO 205 colon, 85.8%; in the assay with DU-145 prostate, 36.9%; with K-562 leukemia, 28.2%; with MALME-3M melanoma, 22.7%. The growth in the assay with MDA-MB-231 breast was 21.6%; with RXF 393 renal, 64.6%; in the assay on SF-268 CNS, 36.8%; with SF-295 CNS it was 91.4%; in the assay on UACC-257 melanoma, 32.9%; in the assay on M14 melanoma, 31.4%.
On to `O=C(CO[N+](=O)[O-])Nc1ccc(C(=O)/C=C/c2ccc3c(c2)OCO3)cc1`, for which the growth was 58.1% in the assay on NCI-H23 lung; 107% in the assay on NCI-H226 lung; 108% in the assay on NCI-H322M lung; 108% in the assay with NCI-H460 lung; 77.3% with HOP-92 NSCLC; 97.6% in the assay with NCI-H522 lung. For the same compound, the growth is 88.9% in the assay with A549/ATCC NSCLC; 109% with 786-0 renal; 113% with COLO 205 colon; 96.7% with DU-145 prostate; 59.1% in the assay on K-562 leukemia; 116% with MALME-3M melanoma. Also, the growth in the assay with MDA-MB-231 breast is 87.4%; in the assay with RXF 393 renal, 107%; with SF-268 CNS it was 82.4%; in the assay with SF-295 CNS it was 74.6%; with UACC-257 melanoma, 92.9%; in the assay on M14 melanoma it was 81.8%.
For the compound `CC(C)c1c(C(=O)Nc2ccccc2)c(-c2ccccc2)c(-c2ccc(F)cc2)n1CC[C@@H]1CC=CC(=O)O1`, the growth is 1.14% (active) with NCI-H23 lung; 39.7% in the assay with NCI-H226 lung; 58.6% in the assay with NCI-H322M lung; 5.24% (active) in the assay with NCI-H460 lung; -24.5% (active) in the assay on HOP-92 NSCLC; -33.4% (active) with NCI-H522 lung. Besides, the growth in the assay with A549/ATCC NSCLC was -9.24% (active); in the assay on 786-0 renal, -26.2% (active); in the assay with COLO 205 colon, -49.9% (active); in the assay with DU-145 prostate it was 26.3%; with MALME-3M melanoma it was 8.81% (active); in the assay on MDA-MB-231 breast it was -25.6% (active). For the same compound, the growth in the assay on RXF 393 renal was -84.5% (active); in the assay with SF-268 CNS it was -33.3% (active); in the assay with SF-295 CNS it was 82.3%; with SF-539 CNS, -18.5% (active); in the assay on UACC-257 melanoma, 16.9%; in the assay with M14 melanoma, -11.2% (active).
As for `COc1cc(/C=N\NC(=O)CN2CCN(c3cc4c(cc3F)c(=O)c(C(=O)N/N=C/c3ccc(O)c(OC)c3)cn4C3CC3)CC2)ccc1O`, the growth is 53.7% in the assay with NCI-H23 lung; 70.5% in the assay on NCI-H226 lung; 31.7% in the assay with NCI-H322M lung; 67% in the assay on NCI-H460 lung; 70.9% in the assay with HOP-92 NSCLC; 18.9% with NCI-H522 lung. The growth was 92.4% in the assay with 786-0 renal; -9.77% (active) in the assay with COLO 205 colon; 66.3% in the assay with DU-145 prostate; 40.5% in the assay with K-562 leukemia; 62.4% in the assay on MALME-3M melanoma; 59.5% in the assay on MDA-MB-231 breast. Further, the growth was 86.9% in the assay on RXF 393 renal; 59.4% with SF-268 CNS; 90.5% with SF-295 CNS; 86.9% with SF-539 CNS; 41% in the assay with UACC-257 melanoma; 80% in the assay with M14 melanoma.
In the case of `O=C1CC(c2nc3ccccc3[nH]2)CN1C1CCCCC1` (stereo unspecified), the growth with NCI-H23 lung is 89.8%; with NCI-H226 lung, 95.4%; in the assay on NCI-H322M lung, 103%; in the assay with NCI-H460 lung, 109%; with HOP-92 NSCLC it was 91.3%; in the assay on NCI-H522 lung it was 89.3%. Besides, the growth with A549/ATCC NSCLC was 104%; in the assay with 786-0 renal it was 110%; in the assay with COLO 205 colon, 102%; in the assay with DU-145 prostate, 110%; with K-562 leukemia, 102%; in the assay with MALME-3M melanoma, 103%. Moreover, the growth is 102% in the assay with MDA-MB-231 breast; 111% in the assay with RXF 393 renal; 101% in the assay on SF-268 CNS; 97.3% in the assay with SF-295 CNS; 101% with UACC-257 melanoma; 104% in the assay with M14 melanoma.
In the case of `COc1ccc(N(Cc2cc(OC)c(OC)c(OC)c2)C2OC(=O)c3ccccc32)cc1` (stereo unspecified), the growth with NCI-H23 lung is 36.7%; in the assay on NCI-H226 lung, 67.2%; in the assay on NCI-H322M lung, 52.4%; in the assay on NCI-H460 lung, 10.4%; in the assay on HOP-92 NSCLC it was 51.3%; with NCI-H522 lung it was -17.2% (active). In addition, the growth in the assay on A549/ATCC NSCLC was 23.7%; in the assay with 786-0 renal it was 61.8%; with COLO 205 colon it was -3.48% (active); in the assay with DU-145 prostate, 25.5%; in the assay on K-562 leukemia, 17.7%; in the assay with MALME-3M melanoma it was 31.3%. For the same compound, the growth in the assay with MDA-MB-231 breast is 41.1%; in the assay with RXF 393 renal, -31.7% (active); with SF-268 CNS it was 44%; with SF-295 CNS, 16.3%; with UACC-257 melanoma, 70.8%; in the assay with M14 melanoma it was 25.7%.
Consider `CCN1CCN(Cc2ccc(NC(=O)Nc3nc4ccc(Oc5ccnc(C(=O)NC)c5)cc4s3)cc2C(F)(F)F)CC1`, for which the growth in the assay on NCI-H23 lung was -12.2% (active); in the assay with NCI-H226 lung, -1.71% (active); in the assay with NCI-H322M lung, 17.1%; with NCI-H460 lung, -66.7% (active); in the assay on HOP-92 NSCLC, -68.3% (active); in the assay with A549/ATCC NSCLC it was -41.7% (active). Further, the growth in the assay with COLO 205 colon is -40.5% (active); with DU-145 prostate, -16.1% (active); in the assay with MALME-3M melanoma, -68% (active); in the assay on MDA-MB-231 breast it was -78.4% (active); with RXF 393 renal, -88.4% (active); with SF-268 CNS, -47.3% (active). Further, the growth with SF-295 CNS was -23.9% (active); in the assay on SF-539 CNS, -85.2% (active); in the assay with UACC-257 melanoma, -49.2% (active); with M14 melanoma, -76.2% (active).
